# ± gives the standard deviation.
# System: EfPiwi piRISC loaded with piRNA #1 (26 nt)
# Experiment: pre-steady-state target cleavage rate (min^-1); auxiliary factor: 500 nM Ephydatia muelleri Gtsf1; guide: piRNA #1 5'p-UGAGGUAGUAGGUUGUAUAGUAUCCA; MIWI and MILI are mouse PIWI proteins and EfPiwi is from a freshwater sponge; tags in brackets are library labels; higher = faster piRNA-guided slicing of the target
# Outline: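 Cleave-'n-Seq reactions paired 0.1 nM transcribed, DNA-blocked target RNA library with 1 nM active affinity-purified piRISC holding one synthetic guide, plus or minus 500 nM GTSF1 partner protein, in HEPES–potassium acetate buffer at 33 °C for 0–8 or 0–960 min. After sequencing of uncleaved targets and normalisation to depth and weakly complementary targets, the pre-steady-state cleavage rate was taken from a burst-and-steady-state fit. Three trials were pooled, and k3 was capped at 0.0001 min^-1.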
row,Sequence,pre-steady-state target cleavage rate
1,GGAGUGGAUACUAUACAAACCUACUACCUCA,0.0643 ± 0.023
2,GGAGAGGAUACUAUACAAGCUACUACCUGA,0.00442 ± 0.0019
3,GGAGAGGAUACUAUACACCCUACUACCUCA,0.0114 ± 0.0053
4,GGAGAGCAUACUAUACAACCUACAACCUCA,0.0026 ± 0.0017
5,GGAGAGGAUACUAUACUAACCUACUACCUCA,0.0128 ± 0.007
6,GGAGACCUAUGAUAUCAACCAAGUACCUCA,< 0.0001
7,GGAGACCAUACUAUACAACCUACUACCAGA,0.00458 ± 0.0019
8,GGAGUGGAUACUAUACAACCUACUUCCACA,0.00294 ± 0.0024
9,GGAGAGGAUACUAUACUACCAACUACCUCA,0.00357 ± 0.0021
10,GGAGACGAUACUUAUACAACCUACUACCUCA,0.0473 ± 0.017
11,GGAGUGUAUACUAUACAACCUACUACCUCA,0.0133 ± 0.0057
12,GGAGAGGAUACUAUACAACCUACUUCCUGA,0.00331 ± 0.0022
13,GGAGACCUAACAAAACAACCUACUACCUCA,0.00903 ± 0.0046
14,GGAGAGGAAACUAUACAACCUACUUCCUCA,0.00302 ± 0.0017
15,GGAGAGGAUACUAUACAACUCUACUACCUCA,0.00443 ± 0.0043
16,GGAGAGGAUACUAUACAACCUAGUUCCUCA,0.00396 ± 0.0022
17,GGAGACCCUACUAUACAACCUACUACCUCA,0.153 ± 0.051
18,GGAGACGAUACUAUACAACCUAGUAGCUCA,0.00474 ± 0.0023
19,GGAGAGGAUACUAUAUCAACCUACUACCUCA,0.0145 ± 0.0066
20,GGAGUGGAUACUAUACACACCUACUACCUCA,0.0105 ± 0.005

row,Sequence,pre-steady-state target cleavage rate
1,GGAGACCUAAUAUACAACCUACUACCUCA,0.0061 ± 0.0043
2,GGAGACGAUACUAUACAACCCACUACCUCA,0.00638 ± 0.0022
3,GGAGAGGUUACUAUACAACCUAGUACCUCA,0.00366 ± 0.0015
4,GGAGACCAAACUAUACAACCUUCUACCUCA,0.00406 ± 0.0026
5,GGAGUGGAUACUAUACAACCUACUUGCUCA,0.0047 ± 0.0026
6,GGAGACCAUACUAUACAACCUACUACCGCA,0.00689 ± 0.0023
7,GGAGAGGAUACUAUACAACCUACUUCCACA,0.00373 ± 0.0022
8,GGAGACCUUACUAUACAACCGACUACCUCA,0.00553 ± 0.0036
9,GGAGACGUUACAAUACAACCUACUACCUCA,0.0105 ± 0.0045
10,GGAGACCUUACUAUACAAACCUACUACCUCA,0.0103 ± 0.0047
11,GGAGACCUAUGAUAUCAACCUACAUGCUCA,< 0.0001
12,GGAGACCUAACUAUACAACCUACUACCUGA,0.00393 ± 0.002
13,GGAGACCAUACUAUACAACCUACUUGGUCA,0.00392 ± 0.0029
14,GGAGUGGAUACUAUACAACCUACUAUCUCA,0.0684 ± 0.026
15,GGAGACGAUACUAACAACCUACUACCUCA,0.00704 ± 0.0045
16,GGAGAGGAUACUAUACAACCUACUACGACA,0.0044 ± 0.0023
17,GGAGAGGAUACUAUACAACCUACUAGGAGA [g6:g25:cont:t1A],0.00363 ± 0.0023
18,GGAGACCUAACUAUACAACCUACUACCUCU [g2:g21:cont:t1U],0.915 ± 0.29
19,GGAGAGGAUACUAUACAACCAACAACCUCA,0.00224 ± 0.0022
20,GGAGAGGAUACUAUACAACCUACUCCCUCA,0.00429 ± 0.0017

# — the supplement of paper PMC10338343
